Source: PubChem BioAssay
Most compounds without a hit are left out; they make up all but 1.6% or so of the library.
KCNQ2 pot: potentiators of rat KCNQ2 potassium channel; CHO-K1 KCNQ2, FluxOR thallium flux fluorescence; hits give high values; AID 2239; B-score at 10 µM; O88943; hit rate 0.54% among 310,000;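 active = fluorescence ratio B-score at least 3 SD of library B-scores, with initial fluorescence B-score within 3 of them, cut at about 5.3 in these data; same plate scores as AID 2156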;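 also: B-score of peak minus minimum over baseline fluorescence ratio after K+ and Tl+ stimulus; positive B-score means potentiation of KCNQ2 with more thallium influx and brighter signal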
Target sequence (O88943 whole entry, looked up): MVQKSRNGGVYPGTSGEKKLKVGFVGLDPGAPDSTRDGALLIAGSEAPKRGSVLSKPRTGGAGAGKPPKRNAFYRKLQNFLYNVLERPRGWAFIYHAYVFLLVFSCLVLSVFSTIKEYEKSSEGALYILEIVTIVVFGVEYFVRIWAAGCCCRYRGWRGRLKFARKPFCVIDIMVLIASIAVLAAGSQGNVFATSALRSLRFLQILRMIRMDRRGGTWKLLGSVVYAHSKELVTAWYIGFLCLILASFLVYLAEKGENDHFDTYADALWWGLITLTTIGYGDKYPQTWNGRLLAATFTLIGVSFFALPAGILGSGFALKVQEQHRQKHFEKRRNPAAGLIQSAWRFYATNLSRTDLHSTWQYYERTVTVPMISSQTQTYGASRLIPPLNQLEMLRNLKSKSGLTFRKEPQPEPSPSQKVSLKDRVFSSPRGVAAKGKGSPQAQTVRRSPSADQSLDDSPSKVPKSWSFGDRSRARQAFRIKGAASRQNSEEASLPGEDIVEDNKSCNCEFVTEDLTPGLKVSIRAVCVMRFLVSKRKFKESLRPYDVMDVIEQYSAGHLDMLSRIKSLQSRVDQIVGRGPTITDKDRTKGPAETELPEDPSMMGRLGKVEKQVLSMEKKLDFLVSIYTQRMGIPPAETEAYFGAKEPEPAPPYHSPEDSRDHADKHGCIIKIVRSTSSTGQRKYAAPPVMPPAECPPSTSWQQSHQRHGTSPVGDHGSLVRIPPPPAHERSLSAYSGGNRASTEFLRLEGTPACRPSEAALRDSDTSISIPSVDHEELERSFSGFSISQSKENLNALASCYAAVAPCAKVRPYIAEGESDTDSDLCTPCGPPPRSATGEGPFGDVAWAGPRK
KCNQ2 block: inhibitors of rat KCNQ2 potassium channel; CHO-K1 KCNQ2, FluxOR thallium flux, 20 min; hits give low values; B-score at 10 µM; hit rate 1.1% among 310,000; AID 2156;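 active = fluorescence ratio B-score at most minus 3 library SDs, with starting brightness B-score within 2 library SDs, cut at about -5.5 in these data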
Kir21 confirm: confirmation of mouse Kir2.1 potassium channel inhibitors. shares compounds with KCNQ2 pot. Kir2.1-expressing cells, FluxOR thallium flux fluorescence; hits give low values. Tl flux remaining, % of negative control (hits give low values), % at 10 µM. hit rate 41% among 2,300. AID 2032;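 active = Primary-screen hit whose thallium flux fell at least 3 control SD below untreated wells in both duplicates, with normal baseline fluorescence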;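 also: 0% = blank wells without stimulus and 100% = stimulated no-compound controls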
HEK293 Tl flux: counter-screen for Kir2.1 inhibitors: effect in parental HEK293 cells; FluxOR signal as % of negative control (100 = no effect), % at 10 µM; hit rate 19% among 2,300; shares compounds with KCNQ2 pot; FluxOR thallium flux fluorescence; 0% = unstimulated blank wells;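 active = dye signal at least 3 control SD above or below untreated wells in both duplicates, raw fluorescence within 3, either direction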;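 also: percent is based on the flux ratio of peak minus minimum fluorescence over baseline F0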
CHO-K1 ctr: parental CHO-K1 activity in KCNQ2 potentiator counter-screen | shares compounds with KCNQ2 pot | parental CHO-K1 cells, FluxOR thallium flux fluorescence; zero = vehicle mean+3SD, 100% = vehicle-minus-blank window | activity increase over 3SD of controls, % at 10 µM | hit rate 43% among 1,200;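 active = signal rise of at least 3 SD above the untreated control mean, in both duplicate wells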;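 also: counter screen of KCNQ2 potentiator hits so any rise reflects channel-independent effects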
KCNQ1 pot spec: human KCNQ1 counter-target activity of KCNQ2 potentiators; shares compounds with KCNQ2 pot; CHO KCNQ1 stable, FluxOR thallium flux fluorescence; beyond 3SD, as % of vehicle-control signal; activation over 3SD threshold, % at 10 µM; hit rate 28% among 1,200;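 active = fluorescence ratio rise of at least 3 SD of vehicle wells above their mean, in both replicate wells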;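 also: 0% = vehicle mean plus 3 SD and 100% = vehicle minus unstimulated blank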
KCNQ2 pot confirm: rat KCNQ2 channel potentiator confirmation. AID 2287. CHO-KCNQ2 cells, FluxOR thallium flux fluorescence. shares compounds with KCNQ2 pot. potentiation, less the hit threshold, % at 10 µM. hit rate 68% among 1,200;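 active = fluorescence ratio rising 3 SD or more over the vehicle control mean in both replicates, plus primary screen hit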;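 also: peak minus minimum thallium fluorescence divided by baseline after K/Tl stimulus; 0% = vehicle mean plus 3 SD and 100% = vehicle minus unstimulated blank difference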
Kir21 spec: tests whether KCNQ2 potentiators also affect mouse Kir2.1; shares compounds with KCNQ2 pot; HEK293 Kir2.1, FluxOR thallium flux fluorescence; activity over 3SD threshold, % at 10 µM; hit rate 2% among 1,200; AID 2345;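 active = fluorescence ratio rise of at least 3 SD above the vehicle-control mean, seen in both replicates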;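 also: 0% = vehicle mean plus 3 SD and 100% = vehicle minus no-stimulus blank window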
KCNQ2 W236L pot: KCNQ2 potentiators acting on retigabine-insensitive rat KCNQ2 W236L mutant | shares compounds with KCNQ2 pot | CHO KCNQ2-W236L, automated patch clamp current | current increase over 3SD of negative controls (%), hits give high values, % at 25 µM | hit rate 10% among 940;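 active = current increase at least 3 SD of the untreated controls above them in both duplicate recordings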
Starred values were filed as active, the others as inactive; i = inactive; · = no result shown.

SMILES | KCNQ2 pot | KCNQ2 block | Kir21 confirm | HEK293 Tl flux | others
O=C(CSc1ccccc1)Nc1ccccc1N1CCOCC1 | · | i | i | i
COc1cc(C(=O)OCC(=O)N2CCC(Cc3ccccc3)CC2)cc(OC)c1OC | 5.6* | i | i | 67%* | CHO-K1 ctr=-8;KCNQ1 pot spec=-14;KCNQ2 pot confirm=35*;Kir21 spec=-50;KCNQ2 W236L pot=i
O=[N+]([O-])c1ccc(NC(=S)NCc2ccc(F)cc2)cc1 | 21* | i | · | · | CHO-K1 ctr=-7;KCNQ1 pot spec=11*;KCNQ2 pot confirm=42*;Kir21 spec=-51;KCNQ2 W236L pot=i
Cc1ccc(C)c(C(C)NC(=S)NC2CCCCC2)c1 (configuration not stated) | 0.26 | i | · | ·
CCN(/C=N/c1sc2c(c1C#N)CCCCC2)CC | · | i | · | ·
CCOC(=O)CC1CCCCN1C(=O)c1cc(COc2cccc3cnccc23)on1 (configuration not stated) | · | i | · | ·
CCCCCCCCCCCCCCCC[N+](C)(C)CC | · | i | 52%* | i
O=C(c1cc(COc2ccc3c(c2)CCCC3)on1)N1CCCC1 | 1.1 | i | i | i
COc1cc(CNc2ccc(N3CCN(C(C)=O)CC3)cc2)ccc1OCc1ccccc1 | · | i | · | ·
COc1cc2nc(Nc3ccc(F)cc3)nc(N)c2cc1OC | 0.07 | i | 42%* | i
CC(C)(C)c1ccc(S(=O)(=O)Nc2cccc(C3OCCCO3)c2)cc1 | · | i | · | ·
COc1ccc(NC(=O)CCNS(=O)(=O)c2cccc3nonc23)c(OC)c1 | · | i | · | ·
O=C(CSC1=NS(=O)(=O)c2cc(F)ccc2N1)Nc1ccccc1 | · | i | · | ·
COc1cc(C2C(C#N)=C(N)N(N(C)C)C3=C2C(=O)CC(C)(C)C3)cc(OC)c1OC (configuration not stated) | 1.1 | i | · | ·
CCOC(=O)c1c(NC(=O)CN2CCN(C(=O)c3ccco3)CC2)sc2c1CCCC2 | 0.34 | i | i | i
Cc1ccc(C)c(N=Nc2ccc(O)c3ncccc23)c1 | 2.4 | i | · | ·
Cc1ccc2c(CC(=O)OCc3nc(N)nc(Nc4ccccc4C)n3)coc2c1 | 11* | i | i | i | CHO-K1 ctr=17*;KCNQ1 pot spec=-14;KCNQ2 pot confirm=15*;Kir21 spec=-37;KCNQ2 W236L pot=i
CCc1cc2c(N3CCN(C(=O)c4ccco4)CC3)ncnc2s1 | 5.7* | i | i | i | CHO-K1 ctr=-8;KCNQ1 pot spec=36*;KCNQ2 pot confirm=-18;Kir21 spec=-39
CCCCCCCCC1=NCCc2c1[nH]c1ccccc21 | · | i | 20%* | i
O=S1(=O)CCC(N=Cc2cc(Br)ccc2O)C1 (configuration not stated) | 6.4* | i | i | i | CHO-K1 ctr=21*;KCNQ1 pot spec=-19;KCNQ2 pot confirm=22*;Kir21 spec=-15;KCNQ2 W236L pot=i
CCCCCCCCCn1c2c(c(=N)c3c1CCC3)CCCC2 | 19* | i | 9.0%* | i | CHO-K1 ctr=39*;KCNQ1 pot spec=-4;KCNQ2 pot confirm=-88;Kir21 spec=-114;KCNQ2 W236L pot=i
Cc1ccc(S(=O)(=O)n2cccc2C)cc1 | 0.81 | i | · | ·
CC(C)c1nnc(NC(=O)CCC(=O)Nc2ccc(F)cc2)s1 | · | i | · | ·
COc1ccc(-n2c(CCc3ccccc3)nnc2SCC(=O)NCc2ccccc2)cc1 | · | i | · | ·
CC1(C)C2CCC1(C)C(OC(=O)CNc1ccccc1)C2 (configuration not stated) | · | i | · | ·
SMILES | KCNQ2 pot | KCNQ2 block | Kir21 confirm | HEK293 Tl flux | others
COC(=O)c1cc(-c2ccc(Br)cc2)on1 | 0.65 | i | · | ·
CCC1CCCCN1C(=O)CSc1nnc(-c2c[nH]c3ccccc23)o1 (configuration not stated) | · | i | · | ·
NS(=O)(=O)c1ccc(N=Nc2ccc(O)c3ncccc23)cc1 | 0.44 | i | · | ·
Cc1ccc(Oc2cc(C)nc(-c3ccccc3O)n2)cc1 | · | i | · | ·
COCC(=O)Nc1ccc(C)c(Cl)c1 | 2.1 | i | · | ·
Oc1ccccc1CN1CCN(C(O)(c2ccccc2)c2ccccc2)CC1 | · | i | 66%* | i
CCCCOC(=O)Cn1c(=O)n(CC(=O)OCCCC)c2ccccc21 | · | i | i | i
O=C(O)Cc1ccc(O)c(O)c1 | · | i | · | ·
CCCCCNC(=O)C1CC(=O)OC12CCCCC2 (configuration not stated) | 0.82 | i | · | ·
CCCCn1c(N)c(N(CC(C)C)C(=O)CSc2ccccc2C)c(=O)[nH]c1=O | 0.13 | i | · | ·
Cc1cccn2c(=O)c3cc(S(=O)(=O)c4ccc(Br)cc4)c(=N)n(C4CCCC4)c3nc12 | 0.14 | i | i | i
COc1ccc(C(C)NC(=O)CC23CC4CC(CC(C4)C2)C3)cc1 (configuration not stated) | 5.7* | i | i | i | CHO-K1 ctr=-11;KCNQ1 pot spec=-10;KCNQ2 pot confirm=-3;Kir21 spec=-52;KCNQ2 W236L pot=i
Cc1ccccc1NC(=O)/C(=C/c1ccco1)c1ccccc1 | · | i | · | ·
COc1cccc(CNC(=O)C2CCC(=O)N(C3CC3)C2)c1OC (configuration not stated) | 0.96 | i | · | ·
O=[N+]([O-])c1ccc(S(=O)(=O)N2CCSC2c2ccco2)cc1 (configuration not stated) | · | i | · | ·
Cc1ccc2c(c1)N(C(=O)CCC(=O)NCc1ccccn1)CC(C)O2 (configuration not stated) | 0.12 | i | · | ·
CCCc1cc(=O)oc2cc(C)cc(OC(C)C(=O)N[C@@H](Cc3c[nH]c4ccccc34)C(=O)O)c12 (some centres not stated) | 9.7* | i | i | i | CHO-K1 ctr=2.7*;KCNQ1 pot spec=-21;KCNQ2 pot confirm=-25;Kir21 spec=-32
CC(=O)c1cccc(NC(=O)C(OC(=O)c2ccccc2NS(=O)(=O)c2cccs2)c2ccccc2)c1 (configuration not stated) | · | i | · | ·
O=c1c2ccccc2nc(SCc2ccccc2)n1Cc1ccco1 | 0.28 | i | · | ·
COc1ccc(OC)c(C2C(C(C)=O)=C(C)Nc3ncnn32)c1 (configuration not stated) | · | i | · | ·
O=C(NC1CCN(Cc2ccccc2)CC1)c1ccc(Cl)cc1Cl | · | i | 76%* | i
O=C1OC(c2ccccc2)=NC12CC2c1ccc(Cl)cc1 (configuration not stated) | · | i | · | ·
Cc1ccc(S(=O)(=O)N(C)CC(=O)N2CCCc3ccccc32)cc1 | 1.4 | i | · | ·
Cc1c(C(=O)OCC(=O)N2CCC(C)CC2)oc2ccccc12 | 11* | i | i | i | CHO-K1 ctr=14*;KCNQ1 pot spec=-5;KCNQ2 pot confirm=17*;Kir21 spec=-32;KCNQ2 W236L pot=i
